# Only some compounds are listed: those with a hit (about 2% of all), similar ones and a draw of the others.
# Calb FLC: affects C. albicans growth with fluconazole; C. albicans CaCi-2 (fluconazole-resistant clinical isolate) + fluconazole, Alamar Blue growth, 48 h; growth inhibition, % (test concentration not listed); actives 0.57% (n = 300,000);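 active = growth inhibition above about 58% in most replicates, limit read from the data, passing the limit was not always enough; inconclusive = exactly half the replicates above a set limit; inactive = most replicates below a set limit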;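 also: all wells also contain fluconazole at 8 µg/ml as a sub-toxic cotreatment; 0% = median of DMSO wells and 100% = median of geldanamycin control wells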
# 697 NFkB inh: lowers PMA/ionomycin-induced NF-kB signal in 697 B cells. 697 B-cell NF-kB luciferase reporter, 16 h. inhibition, % at 4 µM. actives 0.33% (n = 330,000); in the data active = inhibition above about 35%
# Jurkat NFkB inh: inhibitors of the PMA/ionomycin-induced NF-kB reporter in Jurkat cells; PMA/ionomycin-induced NF-kB luciferase reporter, luminescence; inhibition, % at 4 µM; actives 0.53% (n = 330,000); AID 435003; in the data active = inhibition above about 50%
# Beta cell apopt: beta cell apoptosis inhibition; protection from apoptosis, % (concentration not given with the values); AID 435005; actives 0.8% (n = 300,000); INS-1E cytokine-induced death, ATP luminescence, 48 h; percent of positive-control rescue, neutral wells zero;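 active = Every replicate reaches about 75%, or at least half do and their mean reaches it too, limit read from the data; inconclusive = At least half of replicates reach the limit but their mean does not; inactive = Under half of replicates reach the limit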;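 also: 0% = cytokine-treated negative control wells and 100% = positive control rescue; higher means more ATP so stronger rescue from cytokine killing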
# Shn3 3UTR inh: Schnurri-3 reporter inhibition in Clone20 osteoblasts; actives 0.52% (n = 360,000); Clone20 osteoblast Shn3 3'UTR firefly luciferase, 24 h; AID 588674; inhibition, % at 12.5 µM;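 active = mean inhibition of at least 75% with every replicate also reaching 75%; inconclusive = mean inhibition at least 75% but some replicate below; inactive = mean inhibition below 75%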;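 also: 0% = median of neutral control wells and 100% = pilot-screen positive control compound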
# * = called active by the depositor; ? = inconclusive; . = not tested or not shown; ! = not active in a repeat.
SMILES,Calb FLC,697 NFkB inh,Jurkat NFkB inh,Beta cell apopt,Shn3 3UTR inh
Cc1ccc(Cl)cc1N1CCN(C(=O)c2cn(C)c(=O)c3c2c2ccccc2n3C)CC1,-11,-13,38,.,12
Cc1ccc(C(=O)c2c(C)oc3c2C(=O)C(=O)c2ccccc2-3)cc1,29,11,-10,124*,96*
O=C(Cc1ccc(NC(=O)C2CCN(C(=O)c3ccccc3)CC2)cc1)Nc1ccc(C(=O)N2CCOCC2)cc1,.,.,.,.,-11
CCCC(=O)NC(c1ccc(N(C)C)cc1)c1c(O)ccc2ccccc12 (configuration not stated),-1,4,11,-6,-3
COc1ccc(C2/C=C\CN(C(=O)OCc3ccccc3)CC(=O)N2Cc2ccc(F)cc2)cc1 (configuration not stated),2,1,-4,-6,4
O=C(N/C(=C\c1ccco1)C(=O)N1CCCC1CO)c1ccccc1 (configuration not stated),-4,7,-5,-1,-14
CCCC[n+]1ccn(C2=C([O-])c3ccccc3C(=O)/C2=N\S(=O)(=O)c2ccccc2)c1,47,25,9,46,15
CC(=O)Nc1cccc(NC(=O)C2CCCN2C(=O)Nc2ccccc2C)c1 (configuration not stated),15,3,13,-14,17
Cc1ccc(NC(=O)C2CCCC2)cc1Cl,13,-9,3,.,-26
CCN(c1ccccc1)S(=O)(=O)c1ccc(Cl)c(NC(=O)CN(C)C2CCN(C)CC2)c1,78*,-5,-5,11,3
COc1cccc2cc(C(=O)NC3CC4CCC3C4)oc12 (configuration not stated),4,11,7,0,-44
Cc1ccc(NC(=O)Nc2cccc(F)c2)nc1,-2,-99,-96,-5,-123
CCc1nnc(NC(=O)c2oc3ccc(Br)cc3c2C)s1,.,-121,-32,-3,-53
CC(C)OC(=O)c1ccc(NCc2cc(O)ccc2O)cc1,.,.,.,.,95*
Cc1nn(-c2ccccc2)c(Cl)c1CN(C(=O)CCl)c1ccc(Cl)cc1,-3,.,.,45,96*
COc1ccc(-c2cc(C(F)(F)F)c(C#N)c(SCC(=O)O)n2)cc1OC,-1,18,1,2,.
Cc1ccc(C)c(N2CCN(S(=O)(=O)c3ccc4[nH]c(=O)ccc4c3)CC2)c1,2,8,2,6,94*
Cc1ccc(C(C)C)c(OCc2ccc(C(=O)N/N=C/c3cccc(O)c3O)cc2)c1,87*,.,.,90*,94*
CCOC(=O)C1(Cc2cccc(OC)c2)CCN(C/C=C/c2ccc(OC)cc2)CC1,1,-10,8,20,88*
Cc1nn(C)c(C(=O)NCc2ccc(Cl)cc2)c1Cl,0,-32,45,?,86*
O=c1oc2ccccc2cc1-c1cn2ccccc2n1,-18,-144,-17,13,?
Cc1ccc(N2NC(C)(c3cccs3)NC2=S)cc1 (configuration not stated),105*,-59,-44,-3,-65
CCN(CC)c1ccc(/C=C(/C#N)c2nc3ccccc3[nH]2)c(OC(C)C)c1,40,-132,-58,40,-71
CCCC1(CCC)NC(=O)N(CC(=O)N2CCc3ccccc32)C1=O,.,4,3,0,23
O=[N+]([O-])c1ccc(N/N=C/c2sc(N3CCOCC3)nc2-c2ccccc2)c(S(=O)(=O)Nc2ccccc2Cl)c1,.,.,.,.,87*
SMILES,Calb FLC,697 NFkB inh,Jurkat NFkB inh,Beta cell apopt,Shn3 3UTR inh
CC(=O)c1ccc(NC(=O)CN2CCCCCC2)cc1,-1,8,-32,.,-18
CCOC(=O)c1cn(CC(=O)Nc2cccc(Cl)c2)nn1,9,20,-2,0,-5
CCc1ccc(CNCc2ccc(OCC(O)CN(C)Cc3ccccc3)cc2)nc1 (configuration not stated),2,-1,31,39,86*
CC1=C(C#N)C(C(F)(F)F)(C(F)(F)F)N=C(c2ccco2)N1,-17,-1,-16,101*,89*
CC1CCCCN1S(=O)(=O)c1ccc(NC(=O)c2cccc(-n3cnnn3)c2)cc1 (configuration not stated),91*,-43,0,-2,4
CC(=O)Nc1ccc(NC(=O)COc2ccc(-c3ccc(C#N)cc3)cc2)cc1,.,11,1,3,2
CCn1nnc2cc(C(=O)Nc3cc(Cl)ccc3C)ccc21,.,22,3,2,88*
COCCNC(=O)c1cc2c(=O)n3cccc(C)c3nc2n1C,0,-12,47,.,6
CCCOc1ccc(/C=C2/C(=O)ON=C2C)cc1OCC,-2,23,3,1,13
O=S(=O)(c1ccccc1)N(CC1CO1)c1cccc2ccccc12 (configuration not stated),23,10,13,-4,7
CCC(C)(C)c1ccc(Oc2ccc(N)cc2)cc1,-29,.,.,.,88*
Cc1cc(C)c[n+](C2=C([O-])c3ccccc3C(=O)/C2=N\S(=O)(=O)c2cccs2)c1,44,-13,10,107*,-4
O=C(Nc1ccc2nc3n(c(=O)c2c1)CCCCC3)c1cc([N+](=O)[O-])ccc1F,-11,-83,29,16,96*
CNC(=O)c1nnsc1S(=O)(=O)c1ccc(Cl)cc1,-7,28,18,.,99*
Cc1ccn2c(Nc3ccccc3C)c(-c3ccccn3)nc2c1,55,4,3,94*,?
CC(=O)c1cccc(-c2csc3ncnc(Sc4nnnn4C)c23)c1,.,.,.,.,95*
COc1cc(SC)ccc1C(=O)OCC(=O)NC1CC1,98*,1,0,.,-10
CCOc1cc(C(N)=O)cc(Cl)c1OCc1ccccc1,112*,2,8,-2,-15
CCOc1ccc(NC(=O)CCCNC(=O)Cn2cnc3sc(C)c(C)c3c2=O)cc1,-12,0,-19,.,3
O=C(NCc1cccnc1)c1ccc(NC(=O)c2ccc([N+](=O)[O-])cc2)cc1,-24,-30,28,104*,50
COc1ccccc1NS(=O)(=O)c1cccc(C(=O)N2CCN(Cc3ccc4c(c3)OCO4)CC2)c1,3,-6,5,10,0
Cc1cc(C)c(NS(=O)(=O)c2cccc3cccnc23)c(C)c1,73*,12,2,0,13
COc1ccccc1N1CCN(C(=O)c2cc3cc(Cl)ccc3[nH]2)CC1,114*,-25,17,0,3
O=C(Nc1nc2ccc(F)cc2s1)C1CCN(S(=O)(=O)c2cc([N+](=O)[O-])ccc2Cl)CC1,15,-108,27,111*,65

# Screens as filed in PubChem BioAssay.
